Mdm2 MdmX PPI – human Mdm2/MdmX binding inhibition; O15151+Q00987; SaOS-2 split-luciferase Mdm2/MdmX complementation, luminescence; inhibition, % at 8 µM; hit rate 3% among 330,000;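 active = inhibition of at least 50% at 8 µM in the primary screen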
Target sequence (O15151 whole entry, looked up): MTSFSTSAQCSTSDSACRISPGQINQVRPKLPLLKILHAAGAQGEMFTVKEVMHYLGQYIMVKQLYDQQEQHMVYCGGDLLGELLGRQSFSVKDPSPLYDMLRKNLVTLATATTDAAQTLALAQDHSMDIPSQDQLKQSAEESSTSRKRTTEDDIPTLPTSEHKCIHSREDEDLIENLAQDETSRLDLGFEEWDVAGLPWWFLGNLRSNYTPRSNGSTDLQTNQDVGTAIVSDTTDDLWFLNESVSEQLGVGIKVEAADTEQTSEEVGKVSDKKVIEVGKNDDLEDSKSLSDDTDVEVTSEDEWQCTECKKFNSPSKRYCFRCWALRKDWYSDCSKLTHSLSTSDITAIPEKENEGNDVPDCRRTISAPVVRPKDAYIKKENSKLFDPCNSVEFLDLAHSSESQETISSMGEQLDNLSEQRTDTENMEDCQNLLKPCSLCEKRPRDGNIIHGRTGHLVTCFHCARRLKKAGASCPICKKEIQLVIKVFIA
Target sequence (Q00987 whole entry, looked up): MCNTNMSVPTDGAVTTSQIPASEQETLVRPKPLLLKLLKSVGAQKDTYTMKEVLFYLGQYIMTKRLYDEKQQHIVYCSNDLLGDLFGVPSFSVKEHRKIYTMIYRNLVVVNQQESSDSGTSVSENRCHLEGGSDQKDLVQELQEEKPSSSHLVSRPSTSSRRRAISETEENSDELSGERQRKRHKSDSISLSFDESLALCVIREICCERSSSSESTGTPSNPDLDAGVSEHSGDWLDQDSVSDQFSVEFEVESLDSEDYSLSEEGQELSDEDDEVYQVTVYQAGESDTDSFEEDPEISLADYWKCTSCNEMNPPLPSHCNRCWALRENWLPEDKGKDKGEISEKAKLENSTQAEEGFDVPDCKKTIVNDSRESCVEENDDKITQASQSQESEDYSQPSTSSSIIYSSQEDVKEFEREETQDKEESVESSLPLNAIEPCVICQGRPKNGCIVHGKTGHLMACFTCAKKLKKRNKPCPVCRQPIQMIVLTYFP
tim23-1 inh – tim23-1 yeast growth inhibition; AID 463212; hit rate 1.3% among 330,000; inhibition, % at 20 µM; S. cerevisiae tim23-1 growth, BacTiter-Glo luminescence, 24 h;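 active = growth inhibition of the mutant yeast at or above 50%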;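 also: temperature-sensitive mutant grown at 25 °C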
MPTP inh – inhibitors of mitochondrial permeability transition pore; isolated mouse mitochondria, Ca2+ swelling absorbance, 30 min; inhibition, % at 10 µM; hit rate 1.4% among 360,000; AID 602449;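 active = inhibition of 50% or more, scaled per plate between neutral and stimulator controls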
TIM10 inh – TIM10 yeast growth inhibition; S. cerevisiae TIM10 strain growth, BacTiter-Glo luminescence, 24 h; inhibition, % at 10 µM; hit rate 1.4% among 330,000; AID 463195;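 active = inhibition of 40% or more at the single tested concentration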;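 also: wild-type TIM10 isogenic control strain grown at permissive 25 °C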
tim10-1 inh – inhibits growth of tim10-1 mutant yeast | S. cerevisiae tim10-1 ts strain growth, BacTiter-Glo, 24 h | inhibition, % at 20 µM | hit rate 2.2% among 330,000 | AID 463190;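 active = inhibition of at least 40%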;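 also: mutant grown at 25 °C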
MPTP counter – Rhodamine 123 counter-screen of mitochondrial pore hits. shares compounds with MPTP inh. isolated mitochondria, membrane potential, Rhodamine 123 fluorescence. inhibition, % at 10 µM. hit rate 78% among 5,000; in the data active = inhibition above about 22%
MPTP swell DR – dose response confirmation of mitochondrial permeability transition pore inhibitors. AID 651561. IC50, µM. isolated mitochondria swelling, absorbance. hit rate 58% among 780. shares compounds with MPTP inh; in the data active = IC50 below about 20 µM
MPTP counter DR – MPTP inhibitor counter-screen activity, dose response. hit rate 49% among 780. IC50, µM. isolated mitochondria counterscreen, fluorescence read-out. shares compounds with MPTP inh; in the data active = IC50 below about 80 µM
A number is an active result; 0 = inactive; - = no result given. In the library only some 6.3% were active in any assay of this set; here they are far more common.

SMILES | Mdm2 MdmX PPI | tim23-1 inh | MPTP inh | TIM10 inh | tim10-1 inh | MPTP counter | others
Cc1nn(-c2ccccc2)c(C)c1/C=N/NC(=O)c1cc(-c2ccc(Br)s2)[nH]n1 | 0 | 0 | 0 | 0 | 0 | -
COc1cc(C(=O)ON=C2C=C(C)C(=O)C(C)=C2)cc(OC)c1OC | 0 | 0 | 0 | 0 | 0 | -
Cc1nn(Cc2noc(C(=O)NC3CCC(C)CC3)n2)c(C)c1Br (configuration not stated) | 0 | 0 | 59 | 0 | 0 | 58
C=CC(C)(C)c1c2occc2c(O)c2ccc(=O)oc12 | 0 | 0 | 74 | 0 | 0 | 84
COc1cc(/C=C/C(C)=NNc2ccccc2)ccc1O | - | - | 0 | - | - | -
O=C(CN1CCN(Cc2ccc(F)cc2Cl)C1=O)NCCCN1CCOCC1 | 0 | 0 | 0 | 0 | 0 | -
CCCCc1c(Cc2ccccc2)ncn1CCc1ccccc1OC | - | - | 85 | - | - | 114
COc1ccc2cc(C#CC3=CC(=O)C[C@H](c4ccc(F)cc4)C3)ccc2c1 | - | - | 0 | - | - | -
CCN(CC)S(=O)(=O)c1ccc(Cl)c(C(=O)NNC(=O)c2csc(N3CCOCC3)n2)c1 | - | - | 0 | - | - | -
CCCCC/C=N/NC(=O)c1[nH]c2ccc([N+](=O)[O-])cc2c1C | 0 | 0 | 76 | 0 | 0 | 73
Cn1c(=O)c2[nH]c(COc3ccc(C(C)(C)C)cc3)nc2n(C)c1=O | 0 | 0 | 96 | 0 | 0 | 70
CCOC(=O)c1sc(NC(=O)Nc2ccccc2)cc1C | 0 | 0 | 94 | 0 | 0 | 70
Fc1ccc(NC(=S)NCc2ccc3c(c2)OCO3)cc1 | 0 | 0 | 0 | 0 | 0 | -
Cc1nc(-[n+]2nc(-c3ccncc3)nn2-c2ccccc2)sc1C | - | - | 0 | - | - | -
O=C(/C=C/c1cccc([N+](=O)[O-])c1)NCCSCc1cccc(Cl)c1 | 0 | 0 | 63 | 0 | 0 | 56
Cc1cc(Br)cn2c(Cc3ccsc3)c(C3CCCCC3)nc12 | - | - | 0 | - | - | -
O=C(CCl)N1N=C(c2ccco2)CC1c1cccs1 (configuration not stated) | - | - | 0 | - | - | -
Cc1ccccc1N(C(=O)Cc1c[nH]c2ccccc12)C(C(=O)NC1CCCCC1)c1ccco1 (configuration not stated) | 0 | 0 | 0 | 0 | 0 | -
CC(C)(C)c1ccc(OCc2ccc(C(=O)NCc3cccnc3)o2)cc1 | 0 | 0 | 85 | 0 | 0 | 68
O=C(NCc1ccccc1)c1sc(=S)n2c1[nH]c(=O)c1ccccc12 | 0 | 0 | 86 | 0 | 0 | 89
OCC[C@@H]1C[C@H](O)[C@@H](O)[C@@]2(OCCCc3cc(Cl)ccc32)O1 | - | - | 0 | - | - | -
CC(C)(C)c1ccccc1NC(=O)Nc1nc(C(N)Cc2ccc(F)cc2)cs1 (configuration not stated) | - | - | 0 | - | - | -
COc1ccc2oc(C(=O)N(C)CCOc3ccc(Cl)cc3)c(C)c2c1 | 0 | 0 | 122 | 0 | 0 | 0 | MPTP swell DR=0;MPTP counter DR=52
CC(C)(C)C(=O)NC(NC(=S)Nc1sc2c(c1C#N)CCCC2)C(Cl)(Cl)Cl (configuration not stated) | 0 | 0 | 94 | 0 | 0 | 53
CCOC(=O)C1(CCOC)CCN(Cc2cccc(OCc3ccccc3)c2)CC1 | 0 | 0 | 55 | 0 | 0 | 0 | MPTP swell DR=15;MPTP counter DR=26
SMILES | Mdm2 MdmX PPI | tim23-1 inh | MPTP inh | TIM10 inh | tim10-1 inh | MPTP counter | others
CN(c1ccc(C(=O)Nc2ccc3c(c2)OCO3)cc1)S(C)(=O)=O | 0 | 0 | 0 | 0 | 0 | -
Nc1ccn([C@@H]2O[C@H](CNS(=O)(=O)c3cc4ccccc4s3)[C@@H](O)[C@H]2O)c(=O)n1 | - | - | 0 | - | - | -
CC(=O)NC(=S)Nc1sc2c(c1C#N)CCCCC2 | - | - | 84 | - | - | 77
COc1ccc(Br)cc1/C(C)=N/NC1=NCCN1 | 0 | 0 | 105 | 0 | 0 | 31
COC(=O)C1=C(C)N(CC2CC2)C(=NCc2cccc(Cl)c2)N[C@H]1c1ccccc1 | 0 | 0 | 0 | 0 | 0 | -
COC(=O)C1(C(=O)OC)C[C@H](c2ccc(OC)cc2)N(Cc2ccccc2OC)[C@@H]1c1cccs1 | - | - | 0 | - | - | -
CC(C)OC(=O)NC(C)(C)COC(=O)Nc1cccc(Cl)c1 | 0 | 0 | 82 | 0 | 0 | 96
NC(=O)c1c(-c2ccc(Cl)cc2Cl)csc1NC(=O)Cc1ccccc1 | - | - | 103 | - | - | 90
O=[N+]([O-])c1cc(Br)cc(C=Nc2ccc3c(c2)OCO3)c1O | 0 | 0 | 75 | 0 | 0 | 52
O=S(=O)(NCc1ccc2c(c1)OCO2)c1cccc(F)c1 | 0 | 0 | 0 | 0 | 0 | -
CC1(C(=O)Nc2ccc3c(c2)OCCO3)CCC(=O)N1CCc1c[nH]c2ccccc12 (configuration not stated) | - | - | 0 | - | - | -
CCOC(=O)C1(Cc2ccccc2)CCN(Cc2cnn(-c3ccccc3)c2)CC1 | 0 | 0 | 62 | 0 | 0 | 0 | MPTP swell DR=15;MPTP counter DR=33
C=CCC1(CC=C)CCCN1C(=O)c1cc(COc2ccc(C)nc2)on1 | 0 | 0 | 99 | 0 | 0 | 90
Cc1cc(C(=O)Nn2c(C3CCCCC3)nc3ccccc3c2=O)ccc1[N+](=O)[O-] | 0 | 0 | 53 | 0 | 0 | 77
CCc1cc2c3c(c(=O)oc2cc1OC(C)C(=O)O)CCCC3 (configuration not stated) | 0 | 0 | 0 | 0 | 0 | -
Cc1cccc(NC(=O)c2n[nH]c([N+](=O)[O-])c2Br)c1C | 0 | 0 | 87 | 0 | 0 | 86
C=CCC1C=CCC(CC=C)N1C(=O)c1ccccc1[N+](=O)[O-] (configuration not stated) | 0 | 0 | 0 | 0 | 0 | -
FC(F)(F)c1cc(-c2ccco2)nc(-n2cnc3ccccc32)n1 | 0 | 0 | 0 | 0 | 0 | -
CCC(=O)c1ccccc1OCCCN1CCC(Cc2ccccc2)CC1 | 0 | 0 | 69 | 0 | 0 | 60
CCCCC(=O)N(C)c1c(C)nc2ccc(C(=O)NCCOc3ccc(OC)cc3)cn12 | - | - | 0 | - | - | -
CCCCn1c(SCC(=O)c2ccc(O)c(O)c2)nc2ccsc2c1=O | 0 | 0 | 52 | 0 | 0 | 30
O=C(NCCc1ccccc1)Nc1ccc(Cl)cc1 | 0 | 0 | 76 | 0 | 0 | 72
COc1ccc(OC)c(CN2C(=O)CN(S(C)(=O)=O)CC2(C)C(=O)NCc2ccccc2)c1 (configuration not stated) | - | - | 0 | - | - | -
COc1ccc(OC)c(NC(=O)Nc2nc(CN(C)C)cs2)c1 | - | - | 0 | - | - | -
CCCCNC(=S)Nc1ccc(Cl)cc1 | 0 | 0 | 83 | 0 | 0 | 81
Cc1ccc(S(=O)(=O)N(C)C)cc1NC(=S)NC(C)CCC(C)C (configuration not stated) | 0 | 0 | 57 | 0 | 0 | 73
Fc1cc(Br)ccc1NC(=S)NCCc1ccccc1 | 0 | 0 | 79 | 0 | 0 | 83
Cc1cc(C(=O)NC2CCCc3c2cnn3-c2cccc(C)c2C)n(C)n1 (configuration not stated) | 0 | 0 | 90 | 0 | 0 | 108
O=S(=O)(Nc1cccnc1)c1cccc(C(F)(F)F)c1 | 0 | 0 | 0 | 0 | 0 | -

Source: PubChem (Sanford-Burnham Center for Chemical Genomics)
